# Data published in PMC4336329 (PLoS ONE, 2015).
# Screen size: about 310,000 compounds; about 14,000 (4.5%) showed an effect of 50% or more. The effect is printed as a negative number. The entries come from a sample that favours strong results as a whole.
# Biological target: human ether-à-go-go-related gene (hERG) potassium channel (human, UniProt Q12809)
# Test: primary screen, population patch clamp on CHO cells stably expressing hERG; higher = less effect of the substance
# 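Also: peak tail current of the secondary pulse compared with the same well before compound.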
# Chain of human ether-à-go-go-related gene (hERG) potassium channel (Q12809 whole entry, looked up): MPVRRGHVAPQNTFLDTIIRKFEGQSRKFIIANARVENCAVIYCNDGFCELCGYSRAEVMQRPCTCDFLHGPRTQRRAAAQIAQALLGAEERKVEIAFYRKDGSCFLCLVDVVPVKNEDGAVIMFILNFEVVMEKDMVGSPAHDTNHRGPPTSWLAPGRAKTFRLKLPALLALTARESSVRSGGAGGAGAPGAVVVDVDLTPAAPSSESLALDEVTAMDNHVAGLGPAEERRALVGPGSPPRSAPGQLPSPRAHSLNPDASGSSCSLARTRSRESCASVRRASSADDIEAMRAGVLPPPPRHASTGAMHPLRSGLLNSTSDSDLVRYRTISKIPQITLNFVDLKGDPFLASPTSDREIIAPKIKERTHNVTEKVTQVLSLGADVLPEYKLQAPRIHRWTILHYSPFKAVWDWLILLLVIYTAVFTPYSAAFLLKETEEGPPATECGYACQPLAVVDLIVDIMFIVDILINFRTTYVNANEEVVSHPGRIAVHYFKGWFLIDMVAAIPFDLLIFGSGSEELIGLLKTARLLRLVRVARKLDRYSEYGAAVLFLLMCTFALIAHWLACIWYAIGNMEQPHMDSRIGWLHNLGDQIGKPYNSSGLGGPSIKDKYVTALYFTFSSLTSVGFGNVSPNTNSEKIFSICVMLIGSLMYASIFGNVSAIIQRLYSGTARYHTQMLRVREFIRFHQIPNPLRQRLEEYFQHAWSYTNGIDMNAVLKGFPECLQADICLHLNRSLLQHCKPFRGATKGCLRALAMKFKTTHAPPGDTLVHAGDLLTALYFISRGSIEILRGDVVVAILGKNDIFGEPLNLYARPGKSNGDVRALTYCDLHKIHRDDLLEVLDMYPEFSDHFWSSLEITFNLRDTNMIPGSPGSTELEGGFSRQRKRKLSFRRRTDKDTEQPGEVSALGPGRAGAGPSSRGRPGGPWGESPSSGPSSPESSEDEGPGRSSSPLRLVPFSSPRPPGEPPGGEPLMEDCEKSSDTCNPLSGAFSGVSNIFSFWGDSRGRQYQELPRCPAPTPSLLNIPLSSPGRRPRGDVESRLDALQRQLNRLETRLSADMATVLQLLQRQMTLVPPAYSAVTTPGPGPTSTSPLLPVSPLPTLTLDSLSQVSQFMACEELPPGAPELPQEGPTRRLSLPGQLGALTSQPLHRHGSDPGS
row,Compound,"hERG current change (%, negative = inhibition) at 10uM [%]"
1,Fc1ccccc1C1c2cccn2CCN1C(=S)Nc1cccc(Br)c1 (centres unmarked),12.9
2,COc1ccc(OC)c(CN2CCN(CCc3ccccc3)C(CCO)C2)c1 (centres unmarked),-60.6
3,CCCCC(O)CN1CCC(c2ccccc2)CC1 (centres unmarked),-56.6
4,CCOCCCn1c(=N)c(C(N)=S)cc2c(=O)n3cccc(C)c3nc21,-82.6
5,O=C(c1ccco1)N1CCCN(Cc2nc(-c3ccc4c(c3)OCO4)no2)CC1,-46.1
6,O=C1CN(C(=O)c2ccc(Br)o2)C(c2ccccc2)c2cc(F)ccc2N1 (centres unmarked),-45.3
7,Fc1ccc(N2CCN(c3nc(-c4ccco4)cc(C(F)(F)F)n3)CC2)cc1,15.2
8,O=C(N/C(=C/c1cccs1)C(=O)N1CCOCC1)c1cccs1,-8.41
9,CCOc1ccc(C(=O)C[n+]2cccc3cc(C)ccc32)cc1.[Br-],-47.9
10,Cc1cc(C)nc(/N=C(\N)Nc2ccc([N+](=O)[O-])cc2)n1,-25
11,CC(=O)N(CCC1(C(C)C)CCOC(C)(C)C1)C(C)c1cccs1 (centres unmarked),-2.41
12,O=C(COC(=O)c1cccc(-n2cnnn2)c1)c1ccc(F)cc1,-0.561
13,O=C(NCc1ccccc1F)C1CCC(=O)N(Cc2ccc(Cl)cc2)C1 (centres unmarked),-42.1
14,CN(c1ccccc1)S(=O)(=O)c1ccc(Cl)c(C(=O)NC2=NCCS2)c1,9.14
15,CC(C)Cn1cnc2sc3c(c2c1=N)CCCC3,-25.2
16,O=C1NC(=O)C(CCc2ccncc2)(CCc2ccncc2)C(=O)N1Cc1ccccc1,-72.5
17,CN(Cc1ccc(F)cc1)C(=O)c1sccc1-c1ccccc1,0.217
18,CCN1C(Nc2ccccc2)=NC[C@@H]1Cc1ccccc1,-26
19,CN(c1ccc(OCC(=O)NCc2cccnc2)cc1)S(=O)(=O)c1ccc(Cl)cc1,-58.4
20,O=C(Nc1ccc(Cl)cc1)N1CCN(Cc2ccc3c(c2)OCO3)CC1,-27.6
21,Cn1cnc(S(=O)(=O)NC2CCN(Cc3c(F)cccc3Cl)CC2)c1,-18.6
22,Cc1nn(CC(=O)NCCCN2CCN(Cc3ccccc3)CC2)c(=O)c2cc(-c3ccccc3)nn12,-70.1
23,CNC(=O)c1nn(-c2ccccc2)ccc1=O,-1.51

row,Compound,"hERG current change (%, negative = inhibition) at 10uM [%]"
1,Cc1cccc(Cn2nc(C(C)(C)C)cc2C(=O)Nc2ccc(F)cc2)c1,14.8
2,CCCCN(C)C(=O)c1nc2ccccn2c1CN1CCN(c2ccccn2)CC1,-7.16
3,Fc1ccc(CNCCC(Cc2ccccc2)c2ccco2)cc1 (centres unmarked),-54.3
4,COCc1ccc(C(=O)N2CCCC(C(=O)c3cccc(C(F)(F)F)c3)C2)o1 (centres unmarked),-0.276
5,CC(=O)Oc1cccc(N2C(=O)C3C4C=CC(CC4)C3C2=O)c1 (centres unmarked),16.1
6,COc1cccc(-c2nn(-c3ccc(F)cc3)cc2C(=O)NCC2CCCO2)c1 (centres unmarked),-49.7
7,CN(Cc1ccccc1)S(=O)(=O)c1ccc(Cl)c(C(=O)NCc2ccncc2)c1,-55.8
8,CCN1CCN(CCC(=O)Nc2ccc(C)cc2)CC1.Cl,-8.34
9,O=c1oc2c(-c3cccc(F)c3)cc(O)cc2s1,8.45
10,CCC1=NN(C(=O)c2ccccc2Br)C(O)(c2ccc(Br)cc2)C1 (centres unmarked),25.2
11,FC(F)Oc1ccc(NC(=S)N2CCN(Cc3ccccc3)CC2)cc1,-56
12,COC(=O)Cn1cc(C(=O)OC)c2ccccc21,-4.51
13,Cc1ccc(-n2c(N)c(C(=O)N3CCN(C)CC3)sc2=S)cc1,-30.4
14,O=C(NCCn1cccn1)C1CCC(=O)N(CCc2ccc(Cl)cc2)C1 (centres unmarked),5.51
15,O=C1/C(=C\c2ccccc2)C2OCC=C3CN4CCC56c7ccccc7N1C5C2C3CC46 (centres unmarked),-53.4
16,CCCOc1ccccc1-c1nc2c([nH]1)c(=O)[nH]c(=O)n2C,8.5
17,COc1ccc(/C=N/Nc2ccccn2)c(OC)c1OC,3.27
18,CCn1c(SCc2ccccc2)nc2ccccc2c1=O,2.76
19,COc1ccc(/C=C/C(=O)O)cc1S(=O)(=O)NCC1CCCO1 (centres unmarked),14.1
20,O=C(C1=NN(c2ccccc2)C2C(=O)N(c3cccc(Cl)c3)C(=O)C12)c1ccccc1 (centres unmarked),1.55
21,O=C(Cc1ccc([N+](=O)[O-])cc1)N/N=C/c1ccco1,-15.3
22,CCOC(=O)N1CCC(N2C(=O)c3ccc(C(=O)Nc4ccc(OC)c(OC)c4)cc3C2=O)CC1,23.2
23,CCOc1ccc(C(=O)Nc2cccc(C)n2)cc1,0.201

row,Compound,"hERG current change (%, negative = inhibition) at 10uM [%]"
1,CCSc1nnc(NC(=O)COc2ccc(Cl)cc2)s1,24
2,COc1ccc(-c2cc(O)cc(O)c2)cc1,-3.33
3,CC1CCCCN1C(=O)COC(=O)c1cccc(NS(=O)(=O)c2ccccc2)c1 (centres unmarked),0.629
4,CCCCN(CC)Cc1ccc(CNC(=S)Nc2ccc(C)cc2Cl)o1,-32.1
5,CCOc1ccc(C(C(=O)Nc2ccc(F)cc2)N(C(=O)Cn2nnc3ccccc32)C2CC2)cc1 (centres unmarked),-50.3
6,COc1ccccc1Nc1nc(N)nc(CN2CC(C)CC(C)C2)n1 (centres unmarked),-73.8
7,O=C(NCc1ccc2c(c1)OCO2)c1ccc2c(=O)n(C3CCCC3)c(=O)[nH]c2c1,4.61
8,CSc1nnc(C)c(=O)n1COC(=O)COc1ccc2ccccc2c1,-7.33
9,O=C(CO/N=C/c1ccccc1OC(F)F)NCc1ccco1,-5.06
10,CCOC(=O)C1CCN(c2ncnc3c2cnn3C)CC1,6.3
11,CS(=O)(=O)N(C(=O)NC(=O)NC1CCS(=O)(=O)C1)C1CCCCC1 (centres unmarked),4.13
12,CCOc1ccc2[nH]c(=O)c(C(c3nnnn3C3CCCCC3)N3CCN(CC)CC3)cc2c1 (centres unmarked),-40.3
13,O=C(N/N=C/c1cccs1)c1cnccn1,-1.91
14,CCn1c(Cc2ccccc2)nnc1SCc1ccc([N+](=O)[O-])cc1,-57.1
15,Cc1cc(C=C2C(=O)N(C)C(=O)N(C)C2=O)c(C)n1-c1ccccc1,17.5
16,CC(C)(C)C(=O)c1cn(Cc2ccccc2)c2ccccc12,-4.12
17,Cc1ccc(NC(=O)N2CCCCC2)cc1NC(=O)N1CCCCC1,16.5
18,COc1ccc(C(=O)C2CCCN(Cc3ccsc3)C2)cc1OC (centres unmarked),-73.8
19,Cc1sc2ncnc(NCC3COc4ccccc4O3)c2c1C (centres unmarked),-13.6
20,O=C(OCCOCCN=C1NS(=O)(=O)c2ccccc21)c1ccccc1,2.47
21,CCn1c(SCC(=O)Nc2cc(C)on2)nnc1-c1ccc(S(=O)(=O)N2CCN(C)CC2)cc1,-23.1
22,O=S(=O)(c1ccc(OCC(O)CN2CCN(c3ccccc3O)CC2)cc1)N1CCOCC1 (centres unmarked),-6.91
23,CC(=O)NCC(O)c1ccc([N+](=O)[O-])cc1 (centres unmarked),13.6

row,Compound,"hERG current change (%, negative = inhibition) at 10uM [%]"
1,COc1ccc(N2CCc3c(C)nc(SC)nc32)cc1,3.4
2,Cc1cccc(NS(=O)(=O)c2cc(Cl)ccc2Cl)n1,22.2
3,COc1ccc(CNC(=O)C2CCCN(Cc3nc(-c4cccc(C)c4)oc3C)C2)cc1 (centres unmarked),-63.8
4,Cl.N=c1sccn1CC(=O)Nc1ccc2c(c1)CCC2,-14.1
5,Cc1ccc(N2CCN(c3cc(C)nc4nc(C)nn34)CC2)c(C)c1,-72.6
6,O=C(CN1CCN(C(=O)c2ccco2)CC1)Nc1ccc(Br)cc1,5.38
7,COC(=O)c1[nH]c2ccccc2c1NC(=O)Oc1ccccc1,12
8,CCCn1c(C(C)NC(=O)c2ccccc2)n[nH]c1=S (centres unmarked),12.7
9,CCn1c(SCC(=O)NCCc2ccc(Cl)cc2)nnc1-c1cccs1,-75.8
10,CC1=NN(C(=O)c2ccccc2Cl)C(O)(c2cccnc2)C1 (centres unmarked),17.8
11,Cc1ccc(CN2CCN(Cc3c(C)nn(C(C)C)c3C)CC2CCO)o1 (centres unmarked),-7.24
12,CC1(C)CC(=O)C2=C(C1)OC(N)=C(C#N)C21CCN(C(=O)OCc2ccccc2)CC1,-2.49
13,Cc1nnc(N2CCC(C(=O)NC3CCC(C)CC3)CC2)c2nn(-c3ccc(Cl)cc3)c(C)c12 (centres unmarked),18.8
14,CCOC(=O)CC(NC(=O)c1cc2cc(Cl)cc(Cl)c2oc1=O)c1cccc([N+](=O)[O-])c1 (centres unmarked),-66.8
15,CN(C(=O)c1ccno1)c1nnc(-c2cnccn2)s1,6.99
16,CCn1c(SCC(N)=O)nnc1-c1ccco1,3.15
17,O=C(NCCCN1CCCCC1)C1CC(=O)N(CCc2ccccc2)C1 (centres unmarked),12.3
18,Cc1c(O)ccc2c(CN3CCN(CCO)CC3)cc(=O)oc12,3.5
19,N#Cc1ccccc1S(=O)(=O)N1CCC(C(=O)NCc2ccccc2CN2CCCC2)CC1,-69.1
20,O=C1c2ccccc2C(O)(Cc2ccccc2)N1Cc1ccco1 (centres unmarked),10.1
